Results: PubChem BioAssay AID485346 (Sanford-Burnham Center for Chemical Genomics, 2010)
Hit rate of the full screen: of about 330,000 compounds, about 10,000 (3%) were called active.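 The calls were made as follows: active = inhibition of at least 50% at 8 µM in the primary screen; inactive = the rest.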 The sample as a whole holds a higher share of actives than the screen did.

The compounds below were run against Protein Mdm4 (Homo sapiens) + E3 ubiquitin-protein ligase Mdm2 (Homo sapiens) (UniProt O15151+Q00987) (assay: disruptors of Mdm2/MdmX RING complex – cell-based, luminescence, split luciferase, SaOS-2, uHTS, primary screen (AID 485346)). Details: SaOS-2 split-luciferase Mdm2/MdmX complementation, at 8 µM, stronger effect = higher value.
Sequence of Protein Mdm4 (Homo sapiens) + E3 ubiquitin-protein ligase Mdm2 (Homo sapiens) (O15151 whole entry, looked up): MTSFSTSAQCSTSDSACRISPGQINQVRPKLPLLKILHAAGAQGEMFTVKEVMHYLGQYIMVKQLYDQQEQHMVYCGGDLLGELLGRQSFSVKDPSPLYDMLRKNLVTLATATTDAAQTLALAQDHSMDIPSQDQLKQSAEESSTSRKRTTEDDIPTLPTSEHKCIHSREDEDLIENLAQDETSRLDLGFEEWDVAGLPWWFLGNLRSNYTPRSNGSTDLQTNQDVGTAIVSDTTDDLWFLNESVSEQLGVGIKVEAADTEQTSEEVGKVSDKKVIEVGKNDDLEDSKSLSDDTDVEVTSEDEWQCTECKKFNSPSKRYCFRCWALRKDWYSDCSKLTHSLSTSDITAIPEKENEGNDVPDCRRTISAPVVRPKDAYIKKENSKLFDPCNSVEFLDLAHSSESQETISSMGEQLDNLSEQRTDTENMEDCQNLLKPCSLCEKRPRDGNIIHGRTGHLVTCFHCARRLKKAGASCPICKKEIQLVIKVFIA
Sequence of Protein Mdm4 (Homo sapiens) + E3 ubiquitin-protein ligase Mdm2 (Homo sapiens) (Q00987 whole entry, looked up): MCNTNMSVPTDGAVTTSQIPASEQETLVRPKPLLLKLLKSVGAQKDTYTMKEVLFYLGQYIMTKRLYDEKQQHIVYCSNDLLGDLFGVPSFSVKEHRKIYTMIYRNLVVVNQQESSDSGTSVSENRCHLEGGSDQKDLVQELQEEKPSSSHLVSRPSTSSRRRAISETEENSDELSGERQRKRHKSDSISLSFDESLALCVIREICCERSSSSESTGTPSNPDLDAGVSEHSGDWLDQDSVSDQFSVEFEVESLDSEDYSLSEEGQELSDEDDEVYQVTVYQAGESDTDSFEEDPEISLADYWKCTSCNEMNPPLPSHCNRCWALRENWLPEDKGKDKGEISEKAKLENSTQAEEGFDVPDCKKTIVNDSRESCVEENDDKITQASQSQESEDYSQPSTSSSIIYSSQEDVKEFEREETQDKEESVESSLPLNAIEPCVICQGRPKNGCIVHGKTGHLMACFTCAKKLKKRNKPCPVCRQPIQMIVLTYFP

inhibition, active:
COc1cc2[nH]c(=S)n(Cc3ccc(F)cc3)c(=O)c2cc1OC 81.3%
CCOc1cc(-c2cc(-c3ccc(NC(C)=O)cc3)nc(N)c2C#N)ccc1O 62.3%
CC(=O)Nc1ccc(NC(=O)C(C)OC(=O)c2ccccc2C(=O)c2ccc(Cl)c([N+](=O)[O-])c2)cc1 (configuration not stated) 98.6%
COc1cccc(NC(=O)[C@H](Cc2c[nH]c3ccccc23)NC(=O)[C@@H]2Cc3ccccc3CN2)c1 94.4%
CCOC(=O)/C=C/C(=O)OCC(=O)NC(c1ccccc1)c1ccccc1 69.4%
c1ccc2c(c1)CSc1sccc1C2=C1CCNCC1 78.5%
COC(=O)c1cc(NC(=O)c2nn(C)c(=O)c3ccccc23)cc(C(=O)OC)c1 51.2%
CCN(CC)c1ccc(/C=N/NC(=O)c2cnccn2)c(O)c1 72.8%
O=C(COc1ccccc1F)Nc1nc(-c2ccccn2)cs1 72.2%
COc1cccc2sc(N(CCCN(C)C)C(=O)C(c3ccccc3)c3ccccc3)nc12 92.5%
CCc1nc2sc3c(Cl)ncnc3c2c2c1CCCC2 64.4%
COc1c(C)c2c(c(O)c1C/C=C(\C)CCC(=O)O)C(=O)OC2 97.1%
Cc1ccc(-n2[nH]c(C)c(/C=N/NC(=O)c3cccc([N+](=O)[O-])c3)c2=O)cc1C 72.5%
Cc1cc2cc3c(cc2nc1SCC(=O)Nc1c(C)cccc1C)CCC3 56.1%
Cc1cccc(Nc2nc3c(S(=O)(=O)c4ccccc4)nnn3c3ccccc23)c1C 77.7%
CC(C)(C)OC(=O)NNc1c2ccccc2nc2ccccc12 95.7%
CCN(CC)CCC(c1ccc2c(c1)OCO2)c1c(OC)cc(OC)c2c(-c3ccccc3)cc(=O)oc12 (configuration not stated) 76.1%
Cc1ccc(OCCOCCOc2ccc(Br)cc2/C=N\NC(=O)c2ccncc2)cc1 59.9%
COc1ccc(CC(=O)Nc2ccc(-c3nnc(-c4ccc(C)cc4)o3)cc2)cc1 99.8%
COc1ccc(-c2nnc(SC(=O)N3c4ccccc4Sc4ccccc43)o2)cc1 69.1%

inhibition, inactive:
CCOC(=O)c1cnn(Cc2ccccc2Cl)c1N -23.4%
CCOC(=O)CC(=O)CSc1nc(-c2ccccc2)cc(-c2ccc(Cl)cc2)c1C#N 17%
COc1ccc(-n2c(SCC(=O)Nc3sc4c(c3C#N)CCCC4)nnc2-c2ccc(O)cc2)cc1 33.8%
Cc1cccnc1NC(=O)c1cccc(S(=O)(=O)N2CCN(c3ccc(F)cc3)CC2)c1 28.4%
CCOC(=O)N1CCN(C(=O)c2ccc3c(c2)N(Cc2ccc(C)cc2)CCS3)CC1 6.09%
CCN1C(=NCc2ccc(OC)cc2)N[C@@H](CCc2ccccc2)[C@H](C(=O)NCc2ccc(OC)cc2)[C@H]1C 14.2%
COc1ccc(CCNC(=O)/C(C#N)=C2\N=C(NC(=O)c3cccs3)c3ccccc32)cc1 -11.7%
COc1ccc(Nc2ccc([N+](=O)[O-])cn2)cn1 8.39%
CCc1nc2sc(C(=O)O)c(N)c2c2c1CCCC2 -3.57%
COc1cc2cc(C(=O)N/N=C/c3cccc(OC)c3OC)[nH]c2cc1OC -21.6%
CCOC(=O)/C(=N\Nc1ccccc1[N+](=O)[O-])c1csc(Nc2ccccc2)n1 23.4%
CCC1(CC)NC(=O)N(CC(=O)OCC(=O)c2cc(C)c(C)cc2C)C1=O 22.7%
CSc1nc2ccc(NC(=O)c3c(F)cccc3F)cc2s1 -79.2%
CCOc1ccc2c(c1)c(=O)c(S(=O)(=O)c1ccc(C)cc1)cn2CC 5.7%
Cn1cc(S(=O)(=O)N2CCN(c3ccc(F)cc3)CC2)c(=O)n(C)c1=O 8.49%
NS(=O)(=O)c1ccc(CCNC(=O)c2ccc([N+](=O)[O-])cc2[N+](=O)[O-])cc1 -0.842%
O=C(NCc1ccccc1Cl)C(=O)NCC1CCCN1S(=O)(=O)c1cccs1 (configuration not stated) 2.29%
CC1O[C@H](OC2C(COC3OC(CO)C(O)[C@H](O)C3O)OC(OC3CC[C@]4(C)C(CC[C@@]5(C)[C@@H]4C=C[C@]46OC[C@@]7(CCC(C)(C)C[C@H]74)C(O)C[C@@]56C)C3(C)C)C(O)C2O)C(O)C(O)C1O (some centres not stated) -4.59%
O=C(Nc1ccc2c(c1)OCCO2)c1cnccn1 -7.26%
Cc1ccc(C(CC(=O)O)NC(=O)c2ccc(S(=O)(=O)N3CCCC3)cc2)cc1 (configuration not stated) 23.9%
COc1ccc(S(=O)(=O)N2CCN(CC(=O)NCC3(N4CCOCC4)CCCCC3)CC2)cc1 -0.077%
Cc1cc([N+](=O)[O-])nn1CCCC(=O)Nc1cccnc1Cl 21.4%
COCCC(=O)Nc1ccc2c(c1)CN(C(=O)CCOC)CC2 8.33%
Cc1ccc(/C=N/NC(=O)C2=NNC(c3ccccc3)(c3ccccc3)C2)c(O)c1 42.2%
Cc1cc(C)nc(N/N=C/c2c(CO)cnc(C)c2O)n1 27.1%
Cc1ccc(CN2CC(C(=O)N3CCN(S(=O)(=O)c4ccccc4)CC3)CC2=O)cc1 (configuration not stated) -7.06%
C/C(=N\NC(=O)Cc1ccc(Br)cc1)c1cccnc1 9.71%
O=C(NNc1c2ccccc2nc2ccccc12)c1cc2ccccc2cc1O 35.2%
COc1ccc(/C=C2\SC(=S)N(CCC(=O)Nc3cccc(C(=O)O)c3)C2=O)cc1OC 0.635%
CC(C)CCN1CCC(C)(NC(=O)c2ccccc2)C1=O (configuration not stated) -21.2%
O=C(CCCCCN1C(=O)c2cccc3cccc(c23)C1=O)NCc1ccco1 2.52%
CC(C)(C)C1CCC(C(=O)Nc2cccnc2)CC1 (configuration not stated) 19%
c1csc(-c2nnc(COc3ccc4c(c3)OCO4)o2)c1 -40.3%
COc1ccccc1NC(=O)c1c(Br)cnn1C -30.1%
CC1=CC(C)(C)Nc2ccc(OC(=O)C(Cc3ccccc3)N3C(=O)C4CCCCC4C3=O)cc21 (configuration not stated) 42.7%
O=C(NCc1ccccc1CN1CCCC1)C1CCN(S(=O)(=O)c2ccc(Cl)cc2)CC1 3.2%
COc1ccc(CCOC2OC(CO)C(OC(=O)/C=C/c3ccc(O)c(OC)c3)C(O[C@H]3O[C@@H](C)[C@H](O)[C@@H](O)[C@H]3O)C2O)cc1O (some centres not stated) -29.1%
O=C(NCCc1ccccc1)C1CCN(S(=O)(=O)c2ccc(Br)s2)CC1 18.6%
C/C(=N\NC(=O)c1ccc(CSc2nc(C)cc(C)n2)cc1)C1CCCCC1 11.2%
CC1C(=O)N(Cc2ccccc2)c2ccccc2N1C(=O)c1ccccc1 (configuration not stated) 4.7%
O=C(OCc1cc(=O)n2ccsc2n1)C1(c2ccc(Cl)cc2)CC1 -13.2%
OCCCNc1nc(-c2ccccc2)c2cc(Cl)ccc2n1 19.5%
COc1cccc(CNn2cn[nH]c2=S)c1OCc1ccccc1 24.6%
Cc1ccc(-n2c(SCC(=O)NCc3ccc4c(c3)OCO4)nnc2-c2cccnc2)c(C)c1 1.7%
CN(C)CCN(C(=O)CN1C(=O)c2ccccc2C1=O)c1nc2cc3c(cc2s1)OCCO3 -9.56%
O=C(OCC(=O)N1CCN(C(=O)c2ccco2)CC1)c1c(Cl)cccc1Cl 2.03%
COc1ccc([C@H]2CC(=O)C=C(c3ccc(OC(F)(F)F)cc3)C2)cc1OC -6.36%
Cc1cc2oc(C(=O)Nc3c(C)n(C)n(-c4ccccc4)c3=O)c(C)c2cc1Cl 23.4%
CCOC(=O)C1CCN(C(=O)C2CCN(S(=O)(=O)CC)CC2)CC1 12.2%
CCc1ccc(-n2c(SCc3cc(=O)n4cc(Br)ccc4n3)nc3[nH]ncc3c2=O)cc1 41.3%
O=C(c1ccncc1)N1CCN(S(=O)(=O)c2cccc([N+](=O)[O-])c2)CC1 -3.71%
CC(=O)N(CCCN(C)C)c1nc2ccc(C)cc2s1 -16.8%
COC(=O)c1ccc(Oc2nc(NC(C)C)nc(SC)n2)cc1 22.5%
Cc1c(NC(=O)CCC2CCCCC2)cc(C(=O)N2CCOCC2)cc1[N+](=O)[O-] -15.2%
COc1cccc2cc(C(=O)N3CCN(C(=O)c4ccccc4)CC3)c(=O)oc12 13.1%
COc1ccc(CNS(=O)(=O)c2cc3c4c(c2)CCN4C(=O)CC3)cc1 -14.5%
Cc1n[nH]c(C)c1S(=O)(=O)N1CCCC(C(=O)Nc2ccc(Br)cc2)C1 (configuration not stated) 18.8%
Cc1cc(=O)n2nc(N3CCC(C(=O)Nc4c(F)c(F)c(F)c(F)c4F)CC3)sc2n1 8.91%
O=C(COc1ccc(Cl)cc1)Nc1ccc2oc(=O)ccc2c1 -1.06%
O=C(Nc1cc(Cl)cc(Cl)c1)C(NCCCO)c1ccccc1 (configuration not stated) 14.1%
CN(C)c1nc(Nc2ccc(Cl)c(Cl)c2)nc(N(C)C)n1 -14.8%
O=C(OCC(=O)N1CCCCCC1)c1ccc(Cl)nc1 0.359%
O=C(NC1Cc2ccccc2C1)c1cc(COc2cccc(C(F)(F)F)c2)on1 26.2%
CCCCOC(=O)c1ccc(N2C(=O)CC(N3CCN(C/C=C/c4ccccc4)CC3)C2=O)cc1 (configuration not stated) 25.8%
CCCc1ccc(OCCNC(=O)c2ccco2)cc1 -4.69%
C[n+]1cc(-c2ccccc2)oc1-c1ccccc1 -21.5%
Cc1[nH]n(-c2ccccc2)c(=O)c1/C=N/NC(=O)c1ccoc1C 37.2%
CCCCN(CC(=O)Nc1cccc(S(=O)(=O)N2CCCC2)c1)Cc1nc2ccccc2c(=O)[nH]1 15.4%
O=C(Nc1ccncc1)c1ccc(Cl)c([N+](=O)[O-])c1 6.79%
CC(=O)NC(Cc1ccccc1)C(=O)NC1CCN(c2ncccc2[N+](=O)[O-])CC1 (configuration not stated) 20.8%
CCOC(=O)c1ccc(NC(=O)CCn2c(=O)oc3ccccc32)cc1 8.91%
COc1cc(OC)cc(C(=O)NC2CCN(C(=O)N3c4ccccc4Sc4ccccc43)CC2)c1 9.25%
